Data as given in PubChem BioAssay (NCATS).
Inconclusive results are not listed. Where a call stands in place of a potency, no number is given. Unmarked numbers belong to inactive results. The source made the active and inactive calls. Calls follow the shape of the dose curve; as a rule, active = well fitted curve in the direction sought with a large enough effect; inconclusive = small, poorly fitted or top-dose-only effect, or another doubt; inactive = no such curve, though single readings can be large; an effect the other way counts as inactive or inconclusive.

Legend:
[1] = biological target: Cellular tumor antigen p53 (Homo sapiens) (UniProt P04637); experiment: Primary qHTS for small molecule compounds that upregulate eGFP-tagged delta133p53alpha (in N-terminal) cells. (AID 2060322); conditions: NCI-H358 eGFP-delta133p53alpha fluorescence, 24 h; activation: active compounds read high; also: nearly all actives have a fitted effect of over 75% in size; also: potency is read from the fitted curve at half-maximal effect;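 as to activation: cells pre-induced with doxycycline then dosed without doxycycline; series mostly up to about 56 µM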
How it was run: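 NCI-H358 cells pre-induced 24 h with 10 ng/ml doxycycline for eGFP-delta133p53alpha, plated dox-free and exposed 24 h at 37C to titrated compounds. Fixed, Hoechst-stained; gated GFP peak intensity by laser scanning cytometry, normalized to DMSO (0%) and 57.5 uM 5-azacytidine (100%).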

[2] = biological target: Aldehyde dehydrogenase, mitochondrial (Homo sapiens) (UniProt P05091); experiment: qHTS for Inhibitors of the Aldehyde Dehydrogenase Family (ALDH2) Primary screen (AID 2061308); also: nearly all actives have a fitted effect of over 55% in size
[3] = biological target: Retinaldehyde dehydrogenase 3 (Homo sapiens) (UniProt P47895); experiment: qHTS for Inhibitors of the Aldehyde Dehydrogenase Family (ALDH1A3) Primary screen (AID 2061315); also: potency is read from the fitted curve at half-maximal effect

Chain of Cellular tumor antigen p53 (Homo sapiens) (P04637 whole entry, looked up): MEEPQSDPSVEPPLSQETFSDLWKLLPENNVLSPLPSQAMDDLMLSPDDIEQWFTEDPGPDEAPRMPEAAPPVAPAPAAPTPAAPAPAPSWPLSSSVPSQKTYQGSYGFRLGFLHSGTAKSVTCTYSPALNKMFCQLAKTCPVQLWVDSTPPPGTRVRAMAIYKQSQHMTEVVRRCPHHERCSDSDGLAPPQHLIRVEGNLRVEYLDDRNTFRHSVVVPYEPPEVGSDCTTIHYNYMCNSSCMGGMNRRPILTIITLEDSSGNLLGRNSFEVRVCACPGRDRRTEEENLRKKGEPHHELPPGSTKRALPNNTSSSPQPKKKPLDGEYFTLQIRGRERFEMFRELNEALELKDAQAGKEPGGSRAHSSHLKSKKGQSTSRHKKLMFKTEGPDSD

| SMILES | activation [1] [%] | Potency [2] | Potency [3] | Potency [1] |
| --- | --- | --- | --- | --- |
| CC(=O)OC[C@]12[C@H](OC(C)=O)C(=O)[C@@H]3[C@@H](OC(C)=O)[C@@]14O[C@@]3(C)COC(=O)c1cccnc1[C@@H](C)[C@H](C)C(=O)O[C@@H]([C@H](O)[C@@H]2OC(C)=O)[C@]4(C)O | 6.25 | inactive | inactive |  |
| Fc1ccc(N2CCCCC2)c(NC(=S)c2ccncc2)c1 | -8.04 | inactive | inactive |  |
| O=S(=O)(c1ccccc1)N(CC(F)(F)F)c1ccc(C(O)(C(F)(F)F)C(F)(F)F)cc1 | -3.67 | inactive | inactive |  |
| C/C=C(\C)C(=O)O[C@H]1[C@@H](O[C@]2(COC(=O)CC(C)C)O[C@H](COC(=O)C(C)C)[C@@H](OC(C)=O)[C@@H]2O)O[C@H](COC(C)=O)[C@@H](O)[C@@H]1O | 10.7 | inactive | inactive |  |
| Nc1ccc(-n2nc(C(F)(F)F)cc2C(F)(F)F)cc1 | 0.893 | inactive | inactive |  |
| C/C(=C\CCC(C(=O)O)C1CCC2(C)C3=C(CCC12C)C1(C)CCC(=O)C(C)(C)C1CC3)C(=O)O (stereo not given) | 1.53 | inactive | inactive |  |
| C=C(C(=O)O)C1CCC2(C)CCCC(C)(O)C2C1 (stereo not given) | -5.36 | inactive | inactive |  |
| CCc1c(-c2ccccc2)c(-c2ccccc2)nn1-c1ccccc1-c1cccc(OCC(=O)O)c1 | 13 | inactive | inactive |  |
| CC[C@H](C)/C=C(C)/C=C/C1=CC2=CC(=O)[C@]3(C)OC(=O)[C@@H](C(C)=O)[C@@H]3C2=CO1 |  | inactive | inactive | 18.6 µM (active) |
| C=C1CCC2C(C)(C)CC(O)CC2(C)C1CCC(C)CCOC(=O)CCC(=O)O (stereo not given) | 17.6 | inactive | inactive |  |
| COc1cc(COC2OC(CO)C(O)C(O)C2O)cc(OC)c1O (stereo not given) | -6.87 | inactive | inactive |  |
| OC[C@@]1(O)CO[C@H](OC[C@H]2O[C@@H](OCCc3ccccc3)[C@H](O)[C@@H](O)[C@@H]2O)[C@@H]1O | -10.7 | inactive | inactive |  |
| COC(=O)C1=COC(OC2OC(CO)C(O)C(O)C2O)C2C(COC(=O)/C=C/c3ccc(O)cc3)C(O)C(O)C12 (stereo not given) | -6.87 | inactive | inactive |  |
| CC(=O)O[C@@H]1C[C@@H](OC(C)=O)C(C)(C)/C=C/[C@H](C)[C@H](OC(C)=O)[C@@]2(O)C[C@H](C)[C@H](OC(=O)c3ccccc3)[C@@H]2/C=C/1C | -3.82 | inactive | inactive |  |
| CC(C)(C)c1ccc(-c2nc3ccccc3[nH]2)cc1 | -14.3 | inactive | 8.91 µM (active) |  |
| CCN(CC)C(=O)c1ccc(Nc2nc(OCC3CCCCC3)c3[nH]cnc3n2)cc1 | 8.04 | inactive | inactive |  |
| CCC(C)C(=O)O[C@H]1[C@@H](OC(=O)c2ccoc2)C[C@](C)(O)[C@]23OC(C)(C)[C@H](C[C@H](OC(=O)c4ccoc4)[C@]12COC(C)=O)[C@H]3OC(C)=O (stereo not given in full) | 17.6 | inactive | inactive |  |
| C=CC1(C)CC(OC(=O)C(=C)C(O)COC(C)=O)C(C(=C)C(=O)OC)C(O)C1C(=C)CO (stereo not given) | -2.29 | inactive | inactive |  |
| C[C@H]1/C=C/C=C/C=C/C=C/C=C/[C@@H](O)[C@H](C(=O)O)[C@H](O)C[C@H](O)CCC[C@H](O)C[C@H](O)C[C@H](O)[C@@H](C)C(=O)O[C@@H]1C | 13.7 | inactive | inactive |  |
| O=C(Nc1ccccc1C(=O)Nc1ccc(CCO)cc1)c1ccc([N+](=O)[O-])cc1 | -29.5 | inactive | inactive |  |
| COC1=Cc2c(nc3n(c2=O)C(C)C(=O)NC3(O)C(C)C)OC=C1 (stereo not given) | -17.6 | inactive | inactive |  |
| CC(=O)c1c(O)cc2c(c1C)C(=O)CC(O)C2 (stereo not given) | -14.5 | inactive | inactive |  |
| O=C(O[C@H]1[C@@H]2C[C@@H]3OC[C@@](O)([C@H]2[C@H](O[C@@H]2O[C@H](CO)[C@@H](O)[C@H](O)[C@H]2O)O3)[C@@H]1O)c1ccccc1 | 5.36 | inactive | inactive |  |
| Cn1cc(S(C)=O)c(=O)c2ccc(F)cc21 (stereo not given) | -7.53 | inactive | inactive |  |
| COc1ccc(CCc2nc3cc(-c4c(C)noc4C)ccc3n2CC(C)N2CCOCC2)cc1Cl (stereo not given) | 3.67 | inactive | inactive |  |
